Data as given in PubChem BioAssay AID1259341 (Broad Institute, 2017).
Unmarked numbers belong to inactive results. Calls of active or inactive are those of the source.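 How the source made its calls: active means activity change under -35% in any replicate well, with more than 20 beads read in that well; inactive means the rest.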

molecular target: Caspase recruitment domain-containing protein 9 (Homo sapiens) + E3 ubiquitin-protein ligase TRIM62 (Homo sapiens) (UniProt Q9H257+Q9BVG3); assay: disruptors of CARD9-TRIM62 binding, primary screen, cell lysate, HEK293FT lysates, Luminex bead ELISA (AID 1259341); details: PE fluorescence, stronger effect = lower value, concentration not given here;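 further: PE anti-Flag signal of Flag-CARD9 captured by myc-TRIM62 beads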
Sequence (Q9BVG3 whole entry, looked up, the tested form may be a part): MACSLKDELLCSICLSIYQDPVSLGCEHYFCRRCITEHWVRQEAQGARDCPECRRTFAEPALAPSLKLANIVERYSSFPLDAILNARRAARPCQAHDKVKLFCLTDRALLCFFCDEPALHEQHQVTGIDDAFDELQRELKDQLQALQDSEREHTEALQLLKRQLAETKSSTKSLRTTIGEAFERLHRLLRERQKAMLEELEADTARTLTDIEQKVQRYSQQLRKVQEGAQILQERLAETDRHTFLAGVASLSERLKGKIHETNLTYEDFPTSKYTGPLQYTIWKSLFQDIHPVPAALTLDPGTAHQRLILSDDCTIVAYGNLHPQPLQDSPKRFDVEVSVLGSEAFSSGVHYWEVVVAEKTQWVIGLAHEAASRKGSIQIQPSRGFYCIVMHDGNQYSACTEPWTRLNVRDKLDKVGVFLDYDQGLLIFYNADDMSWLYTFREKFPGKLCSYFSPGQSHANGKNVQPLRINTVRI
Sequence (Q9H257 whole entry, looked up, the tested form may be a part): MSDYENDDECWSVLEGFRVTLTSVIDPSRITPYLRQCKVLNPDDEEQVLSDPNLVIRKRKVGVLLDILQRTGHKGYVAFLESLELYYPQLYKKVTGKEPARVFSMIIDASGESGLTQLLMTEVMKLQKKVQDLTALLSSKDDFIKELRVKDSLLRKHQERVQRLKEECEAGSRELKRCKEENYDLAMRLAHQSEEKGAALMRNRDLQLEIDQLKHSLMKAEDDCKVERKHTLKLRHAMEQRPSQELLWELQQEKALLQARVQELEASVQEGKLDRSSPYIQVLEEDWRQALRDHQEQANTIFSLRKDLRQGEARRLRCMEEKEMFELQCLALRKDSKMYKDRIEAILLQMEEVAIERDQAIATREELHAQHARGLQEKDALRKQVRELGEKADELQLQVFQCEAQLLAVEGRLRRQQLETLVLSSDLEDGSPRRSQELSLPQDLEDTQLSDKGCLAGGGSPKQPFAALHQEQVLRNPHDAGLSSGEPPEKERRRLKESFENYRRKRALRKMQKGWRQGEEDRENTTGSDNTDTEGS

Row | Structure (SMILES) | activity change, negative = inhibition
1 | CCC12CCCN3CCc4c(n(c5ccccc45)C(O)(C(=O)OC)C1)C32 (stereo unspecified) | -2.25%
2 | N#CNc1nc(O)cc(=O)[nH]1 | -9.24%
3 | COc1ccc(-c2nc(C)c(C(C)=O)n2O)cc1OC | -2.22%
4 | COc1ccc2nc(-c3ccco3)c(-c3ccco3)nc2c1 | -3.64%
5 | Cc1[nH]c2ccc(Cl)cc2c(=O)c1CN1CCCC1 | 0.531%
6 | Cn1cccc1CNCCCSc1ncccn1 | 1.41%
7 | O=C(Nc1nc(-c2ccco2)c(-c2ccco2)s1)c1ccco1 | -9.14%
8 | Cc1ccsc1[C@@H]1CCN(Cc2ccc(-c3ccn[nH]3)o2)C[C@H]1O | 0.0372%
9 | O=C(COC(=O)c1cc(-c2cccs2)nc2ccccc12)NCc1ccco1 | -1.49%
10 | Cc1ncnc(N2CCC(c3nccn3Cc3cccnc3)CC2)c1C | -10.5%
11 | O=C(Nc1nncs1)c1cc(-c2ccco2)nc2ccccc12 | -5.26%
12 | O=C(NCC1CCCO1)c1cc(-c2ccco2)nc2ccccc12 (stereo unspecified) | -3.93%
13 | C[C@H](CO)N1C[C@H](C)[C@@H](CN(C)CC2CCCCC2)OCCCC[C@H](C)Oc2ccc(NS(=O)(=O)c3ccccc3)cc2C1=O | 7.12%
14 | Cc1cnc(C)c(N2CCN(C(=O)[C@H]3CC[C@@H](N)C3)CC2)n1 | 2.01%
15 | Cc1occc1C(=O)NCc1cccc(CNC(=O)c2ccoc2C)c1 | 3.25%
16 | O=C(Nc1nnc(-c2ccco2)s1)c1ccccc1 | 1.07%
17 | O=C(Nc1nccs1)c1cc(-c2ccco2)nc2ccccc12 | -0.894%
18 | Cc1ccc(S(=O)(=O)Nc2ccc3c(c2)C(=O)N([C@H](C)CO)C[C@H](C)[C@@H](CN(C)C(=O)C2CCCCC2)OCCCC[C@H](C)O3)cc1 | 6.06%

Row | Structure (SMILES) | activity change, negative = inhibition
19 | Cc1scc(C(=O)NCc2ccco2)c1-c1ccccc1 | 1.82%
20 | O=C1CC2(CCN(C(=O)Nc3ccccc3)CC2)CN1Cc1ccc(Cl)cc1 | -3.18%
21 | O=C(COC(=O)c1cc(-c2ccco2)nc2ccccc12)NCc1ccc2c(c1)OCO2 | 3.18%
22 | CC1CCN(c2nc(-c3ccco3)c3c(c2C#N)CC(C)(C)OC3)CC1 | 5.51%
23 | OCc1ccc(O)c2ncccc12 | -35%
24 | O=C(O)c1ccc2nc(-c3ccco3)c(-c3ccco3)nc2c1 | -13.9%
25 | O=C(O)Cc1c[nH]c2cccc(O)c12 | 0.751%
26 | Cn1nnnc1SCCNCc1ccc(-c2cccc(C(F)(F)F)c2)o1 | -0.39%
27 | N#Cc1c2c(c(NCc3ccco3)n3c1nc1ccccc13)CCC2 | 5.44%
28 | CN(C)c1ccc(CN2C[C@H]3CC[C@@H]2CN(C(=O)c2ccncc2)C3)cn1 | 1.51%
29 | NC(=O)C1(N2CCCCC2)CCN(c2ncc(NC(=O)c3ccc(Cl)cc3)cc2C(=O)O)CC1 | -54.5% (active)
30 | CC(C)=CCC(C#N)(CC=C(C)C)C(=O)O | 8.02%
31 | CCc1oc2ccccc2c1C(=O)CCN1CCCCC1 | 2.4%
32 | Cc1ccc(N2C(=O)c3ccccc3C2C(=O)c2ccc(O)cc2O)cc1 (stereo unspecified) | 12.1%
33 | O=C(Nc1cccc2nsnc12)c1ccc(-c2cccc(Cl)c2)o1 | 11.7%
34 | O=C(O)CCc1ccc(-c2cccs2)n1NC(=O)c1ccco1 | 1.63%
35 | COc1ccc(Nc2nc(-c3nnc(-c4ccc(F)cc4)o3)nc3ccccc23)cc1Cl | -3.07%
36 | Cc1nc2ccccc2nc1CSCc1ccco1 | 1.2%
